# Laboratory results as given in PubChem BioAssay.
# Calls of active or inactive are those of the source.
# Experiments:
# [1] = system: Wnt5a (protein binding on small-molecule microarray); assay: small molecules binding Wnt5a protein – biophysical, small-molecule microarray, 635/667 nm fluorescence, primary screen (AID 1142); conditions: 635 nm fluorescence, higher = more signal;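 further: fluorescence read at 667 nm with signal to noise per printed feature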
# [2] = ATP-based viability of Huh7 replicon cells – cell-based, CellTiter-Glo luminescence, basal, 48 h, cytotoxicity control for HCV replication inhibitor project, primary screen (AID 1143); conditions: higher = more signal, called active from +8 up or from −8 down;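 further: Huh7 hepatoma cells carrying a hepatitis C replication reporter with no stimulus; test concentration not given here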
# [3] = basal CRE-LacZ reporter activity in PC12 – cell-based, unstimulated, primary screen (AID 1145); conditions: no forskolin, luminescence, 4.5 h, higher = more signal, called active from +8 up or from −8 down
# [4] = forskolin-driven CRE-LacZ activity in PC12 – cell-based, CRE-LacZ reporter, forskolin-stimulated, primary screen (AID 1146); conditions: luminescence, 4.5 h, higher = more signal, called active from +8 up or from −8 down;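 further: PC12 cells with 6xCRE LacZ reporter stimulated by forskolin 10 µM; beta-galactosidase reporter signal reflecting CREB driven transcription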
# [5] = molecular target: Streptavidin (Streptomyces avidinii) (UniProt P22629); assay: compounds binding control protein streptavidin – biophysical, small-molecule microarray, 635/667 nm fluorescence, artefact control for SMM compound annotation, primary screen (AID 1147); conditions: higher = more signal;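 further: signal reflects streptavidin binding to arrayed compounds as a control protein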
# [6] = probe aInhba binding on compound microarray – biochemical, small-molecule microarray, 635/667 nm fluorescence, primary screen (AID 1148); conditions: higher = more signal;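 further: score merges 667nm spot fluorescence with signal-to-noise for antibody binding to printed compounds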
# [7] = molecular target: Torsin-1A (Homo sapiens) (UniProt O14656); assay: TOR1A wild-type binding on microarray – cell lysate, small-molecule microarray, lysate, 635/667 nm, primary screen (AID 1149); conditions: COS7 hTOR1A-WT lysate, 635 nm fluorescence, higher = more signal
# [8] = molecular target: Torsin-1A (Homo sapiens) (UniProt O14656); assay: torsin A mutant lysate binding on microarrays – cell lysate, small-molecule microarray, COS7 lysate, 635/667 nm fluorescence, primary screen (AID 1150); conditions: COS7 hTOR1A mutant lysate, 635 nm fluorescence, higher = more signal;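 further: score pools 667 nm emission and signal to noise measuring lysate protein binding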
# [9] = system: Sonic hedgehog protein (Shh); assay: Sonic hedgehog microarray binding compounds – biochemical, small-molecule microarray, 635/667 nm fluorescence, primary screen (AID 1151); conditions: 635 nm fluorescence, higher = more signal;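 further: Shh protein binding to compounds spotted on small-molecule microarray slides; score combines spot fluorescence intensity with signal-to-noise across triplicate slides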
# [10] = optical density shifts of acrAB sulA E. coli – strain DRC41, OD650, 48 h, E. coli filamentation inducer project, primary screen (AID 1152); conditions: higher = more signal, called active from +8 up or from −8 down;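 further: E. coli MC1000 strain DRC41 lacking acrAB efflux pump and sulA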
# [11] = probe aLefty1 binding on compound microarray – biochemical, small-molecule microarray, 635/667 nm fluorescence, primary screen (AID 1153); conditions: higher = more signal;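 further: score merges spot fluorescence with signal-to-noise ratio from the scanned slide images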
# [12] = plasmodial surface anion channel blockers, osmotic lysis – cell-based, P. falciparum Indochina, OD700, 1 h, primary screen (AID 1154); conditions: P. falciparum Indochina infected RBC osmotic lysis, higher = more signal, called active from +8 up or from −8 down
# [13] = plasmodial surface anion channel blockers, osmotic lysis – cell-based, P. falciparum Indochina, OD700, 2 h, primary screen (AID 1155);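 further: lysis reports solute entry through the parasite surface anion channel PSAC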; conditions: P. falciparum Indochina infected erythrocytes, higher = more signal, called active from +8 up or from −8 down
# [14] = changes in parasitized red cell lysis, either direction – P. falciparum Indochina, OD700, 3 h, PSAC antagonist project, primary screen (AID 1156); conditions: P. falciparum-infected erythrocytes, osmotic lysis, higher = more signal, called active from +8 up or from −8 down
# [15] = plasmodial surface anion channel blockers, osmotic lysis – cell-based, P. falciparum Indochina, OD700, 18 h, primary screen (AID 1157); conditions: P. falciparum Indochina infected erythrocytes, osmotic lysis OD700, 18 h; higher = more signal, called active from +8 up or from −8 down
# [16] = S6 kinase pathway phospho-S6 level changes – cell-based, A549, cytoblot, luminescence, serum-stimulated, primary screen (AID 1158); conditions: 5 h, higher = more signal;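 further: serum-stimulated A549 lung adenocarcinoma cells; signal is phosphorylated S6 detected by cytoblot immunostaining with HRP secondary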
# [17] = molecular target: NADPH oxidase 2 (Homo sapiens) (UniProt P04839); assay: compounds shifting NOX2 Amplex Red fluorescence – cell-based, HEK293-NOX2, PMA-stimulated, NOX inhibitor project, primary screen (AID 1159); conditions: 45 min, higher = more signal, called active from +8 up or from −8 down; further: test concentration not given here
# [18] = molecular target: NADPH oxidase 4 (Homo sapiens) (UniProt Q9NPH5); assay: compounds shifting NOX4 Amplex Red fluorescence – cell-based, HEK293-NOX4, tetracycline-induced, NOX inhibitor project, primary screen (AID 1160); conditions: HEK293-NOX4, Amplex Red H2O2 fluorescence, 45 min; higher = more signal, called active from +8 up or from −8 down
# [19] = molecular target: NADPH oxidase 5 (Homo sapiens) (UniProt Q96PH1); assay: compounds shifting NOX5 Amplex Red fluorescence – cell-based, HEK293-NOX5, NOX inhibitor project, primary screen (AID 1161); conditions: HEK293-NOX5, ionomycin, 45 min, higher = more signal
# [20] = compound effects on lung adenocarcinoma cell viability – A549, calcein-AM fluorescence, 48 h, basal, profiling panel (AID 1162); conditions: higher = more signal; further: test concentration not given here
# Chain of NADPH oxidase 4 (Homo sapiens) (Q9NPH5 whole entry, looked up): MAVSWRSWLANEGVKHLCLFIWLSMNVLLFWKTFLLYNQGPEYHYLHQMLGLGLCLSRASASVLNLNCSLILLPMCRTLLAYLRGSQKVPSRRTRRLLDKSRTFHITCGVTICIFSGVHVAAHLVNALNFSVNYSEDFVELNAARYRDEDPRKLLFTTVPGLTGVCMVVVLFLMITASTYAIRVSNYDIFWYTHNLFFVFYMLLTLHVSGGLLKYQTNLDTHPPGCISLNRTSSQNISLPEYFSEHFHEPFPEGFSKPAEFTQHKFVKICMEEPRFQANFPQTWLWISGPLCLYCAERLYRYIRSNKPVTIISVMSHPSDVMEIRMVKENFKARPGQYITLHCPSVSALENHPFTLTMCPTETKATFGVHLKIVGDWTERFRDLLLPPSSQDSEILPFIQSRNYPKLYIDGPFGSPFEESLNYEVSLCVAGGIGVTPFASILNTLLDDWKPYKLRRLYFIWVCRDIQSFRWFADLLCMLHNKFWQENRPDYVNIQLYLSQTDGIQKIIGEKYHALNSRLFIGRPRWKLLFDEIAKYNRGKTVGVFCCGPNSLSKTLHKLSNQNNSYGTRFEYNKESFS
# Chain of Streptavidin (Streptomyces avidinii) (P22629 whole entry, looked up): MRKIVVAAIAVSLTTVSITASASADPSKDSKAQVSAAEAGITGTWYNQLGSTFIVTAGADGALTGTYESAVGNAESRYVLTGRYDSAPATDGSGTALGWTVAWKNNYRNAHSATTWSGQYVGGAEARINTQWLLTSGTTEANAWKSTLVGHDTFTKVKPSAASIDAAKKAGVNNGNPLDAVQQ
# Chain of Torsin-1A (Homo sapiens) (O14656 whole entry, looked up): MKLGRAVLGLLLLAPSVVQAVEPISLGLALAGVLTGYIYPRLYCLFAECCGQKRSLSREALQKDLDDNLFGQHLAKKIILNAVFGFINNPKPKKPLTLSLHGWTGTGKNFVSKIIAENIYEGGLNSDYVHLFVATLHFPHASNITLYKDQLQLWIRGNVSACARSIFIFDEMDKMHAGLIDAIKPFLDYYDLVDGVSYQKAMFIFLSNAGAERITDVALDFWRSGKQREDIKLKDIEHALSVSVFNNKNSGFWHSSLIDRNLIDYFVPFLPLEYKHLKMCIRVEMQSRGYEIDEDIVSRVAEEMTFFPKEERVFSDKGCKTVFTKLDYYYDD
# Chain of NADPH oxidase 5 (Homo sapiens) (Q96PH1 whole entry, looked up): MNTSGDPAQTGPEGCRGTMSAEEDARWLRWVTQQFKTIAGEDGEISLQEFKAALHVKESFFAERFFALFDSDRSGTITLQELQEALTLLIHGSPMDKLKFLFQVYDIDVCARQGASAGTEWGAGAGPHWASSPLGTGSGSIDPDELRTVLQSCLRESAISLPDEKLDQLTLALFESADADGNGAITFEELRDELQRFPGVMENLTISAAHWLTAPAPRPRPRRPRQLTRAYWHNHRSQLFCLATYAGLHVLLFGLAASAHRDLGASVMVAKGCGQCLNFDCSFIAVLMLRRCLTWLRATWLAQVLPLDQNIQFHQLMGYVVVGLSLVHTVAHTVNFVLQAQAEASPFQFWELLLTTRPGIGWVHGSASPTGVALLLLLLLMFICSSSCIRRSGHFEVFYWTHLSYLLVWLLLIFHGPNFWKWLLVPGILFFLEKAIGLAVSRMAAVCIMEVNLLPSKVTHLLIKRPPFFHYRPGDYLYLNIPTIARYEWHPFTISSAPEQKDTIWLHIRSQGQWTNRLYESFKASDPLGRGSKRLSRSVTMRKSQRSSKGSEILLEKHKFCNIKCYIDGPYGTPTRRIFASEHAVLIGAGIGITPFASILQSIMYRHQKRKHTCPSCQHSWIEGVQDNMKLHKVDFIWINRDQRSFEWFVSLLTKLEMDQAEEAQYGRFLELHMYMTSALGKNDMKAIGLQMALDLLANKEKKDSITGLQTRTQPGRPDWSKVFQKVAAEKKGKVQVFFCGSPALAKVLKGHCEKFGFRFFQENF
# Chain of NADPH oxidase 2 (Homo sapiens) (P04839 whole entry, looked up): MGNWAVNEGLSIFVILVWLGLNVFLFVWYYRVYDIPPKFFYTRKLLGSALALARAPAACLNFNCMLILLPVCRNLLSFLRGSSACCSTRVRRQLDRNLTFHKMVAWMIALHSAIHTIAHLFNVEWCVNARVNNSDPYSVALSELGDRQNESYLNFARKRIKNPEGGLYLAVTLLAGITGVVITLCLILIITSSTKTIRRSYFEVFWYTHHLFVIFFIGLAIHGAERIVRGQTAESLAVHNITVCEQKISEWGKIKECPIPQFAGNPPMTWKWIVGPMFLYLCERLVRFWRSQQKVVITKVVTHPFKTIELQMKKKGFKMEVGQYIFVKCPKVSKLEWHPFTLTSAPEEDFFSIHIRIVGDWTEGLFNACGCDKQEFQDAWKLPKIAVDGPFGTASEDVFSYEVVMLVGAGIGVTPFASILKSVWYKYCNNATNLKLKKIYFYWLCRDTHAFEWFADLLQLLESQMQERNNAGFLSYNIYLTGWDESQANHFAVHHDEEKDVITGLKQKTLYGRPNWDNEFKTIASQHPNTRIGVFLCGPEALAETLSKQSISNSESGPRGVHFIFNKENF
Structure (SMILES),composite z-score [1],z-score [2],z-score [3],z-score [4],composite z-score [5],composite z-score [6],composite z-score [7],composite z-score [8],composite z-score [9],z-score [10],composite z-score [11],z-score [12],z-score [13],z-score [14],z-score [15],z-score [16],z-score [17],z-score [18],z-score [19],z-score [20]
CC(C)CNC(=O)[C@@H]1c2ccccc2C(=O)N(Cc2ccc(OC(F)(F)F)cc2)[C@H]1c1ccc(CO)cc1,0.314,-2.27 (inactive),-0.646 (inactive),-1.28 (inactive),0.941,0.25,0.864,0.72,2.02,3.99 (inactive),0.315,2.06 (inactive),-0.18 (inactive),0.209 (inactive),-0.657 (inactive),1.69,-1.43 (inactive),0.925 (inactive),1.57,2.26
NCCCCCNC(=O)[C@H]1C[C@H]2C(=O)NCC(=O)N2[C@H]1c1ccc(O)cc1,0.518,-0.108 (inactive),0.679 (inactive),0.407 (inactive),1.72,-0.0419,1.69,0.376,2,1.01 (inactive),-0.147,0.365 (inactive),0.113 (inactive),-1.79 (inactive),0.252 (inactive),-0.565,0.653 (inactive),-1.24 (inactive),0.566,-0.0704
CC(C)(C)OC(=O)CC[C@]1(C(=O)NCc2ccccc2)N=C(c2ccc(OCCCO)cc2)O[C@H]1c1ccccc1N=[N+]=[N-],1.11,-3.04 (inactive),1.13 (inactive),-1.4 (inactive),1.71,0.317,0.466,0.78,0.425,1.78 (inactive),0.598,30.9 (active),27.9 (active),2.08 (inactive),6.66 (inactive),1.55,-2.28 (inactive),-0.17 (inactive),-2.3,0.117
C=C(COC)C(=O)CC[C@H](OC(=O)c1ccccc1-c1ccccc1C(=O)O)c1ccccc1OCCO,0.032,-0.828 (inactive),0.844 (inactive),0.122 (inactive),0.0456,-0.0021,0.241,-0.063,1.2,0.832 (inactive),-0.196,4.88 (inactive),0.673 (inactive),2.51 (inactive),0.65 (inactive),-0.541,2.1 (inactive),0.0678 (inactive),-1.57,0.341
[N-]=[N+]=Nc1ccccc1[C@H]1OC(c2ccc(OCCCO)cc2)=N[C@@]1(Cc1ccccc1)C(N)=O,0.792,-3.44 (inactive),0.862 (inactive),-1.89 (inactive),1.92,0.329,0.596,0.622,0.281,1.99 (inactive),0.752,31.6 (active),28.4 (active),1.64 (inactive),7.66 (inactive),1.8,-1.71 (inactive),0.363 (inactive),-0.45,-0.297
O=C(NCc1ccccc1)[C@@H]1c2ccccc2C(=O)N(Cc2ccccc2Cl)[C@H]1c1ccc(CO)cc1,0.531,-1.32 (inactive),-0.152 (inactive),-0.918 (inactive),0.527,-0.119,1.1,0.759,1.54,2.17 (inactive),0.139,1.79 (inactive),-0.576 (inactive),-0.0527 (inactive),-1.17 (inactive),0.894,-0.932 (inactive),0.992 (inactive),-0.544,0.703
CO[C@H]1O[C@H](CO)[C@@H](OC(=O)Nc2ccccc2)[C@H](OC(=O)Nc2ccc3c(c2)OCO3)[C@H]1OC(=O)Nc1ccc2c(c1)OCO2,0.229,-3.58 (inactive),0.754 (inactive),-2.46 (inactive),0.142,-0.018,0.505,0.781,0.739,2.12 (inactive),0.57,4.45 (inactive),-0.359 (inactive),0.0835 (inactive),-1.81 (inactive),1.21,-3.84 (inactive),-3.08 (inactive),-2.05,0.275
COc1ccc([Si](C)(C)[C@@H]2[C@@H](CCn3cc([C@H](O)c4ccccc4)nn3)O[C@]3(C(=O)N(C)c4c(Br)cc(C)cc43)[C@H]2C)cc1,0.17,-6.27 (inactive),8.24 (active),-1.37 (inactive),-0.541,0.0659,0.722,-0.0682,0.658,3.5 (inactive),-0.279,26.4 (active),15.1 (active),0.547 (inactive),0.083 (inactive),2.34,1.04 (inactive),0.593 (inactive),0.231,-1.72
CO[C@H]1O[C@H](CO)[C@@H](OC(=O)Nc2ccccc2)[C@H](OC(=O)Nc2ccccc2-c2ccccc2)[C@H]1OC(=O)Nc1ccccc1-c1ccccc1,0.289,-5.87 (inactive),1.56 (inactive),0.028 (inactive),0.787,-0.0506,0.56,0.679,0.877,0.663 (inactive),0.302,3.27 (inactive),-0.843 (inactive),-1.21 (inactive),-1.81 (inactive),0.668,-6.45 (inactive),-0.665 (inactive),-1.43,-4.11
C=CCN1C(=O)[C@@]2(O[C@@H](CCO)[C@H]([Si](C)(C)c3ccc(OC)cc3)[C@H]2C)c2cc(N3C(=O)c4cccc5cccc3c45)ccc21,-0.1,-7.95 (inactive),22.3 (active),-4.22 (inactive),0.168,0.017,0.408,0.579,0.567,1.29 (inactive),0.0313,24.5 (active),9.43 (active),0.0469 (inactive),2.56 (inactive),0.0438,-0.167 (inactive),0.606 (inactive),1.25,-3.04
CCCNC(=O)[C@@H]1c2ccccc2C(=O)N(Cc2cc(C(F)(F)F)cc(C(F)(F)F)c2)[C@H]1c1ccc(CO)cc1,0.311,-2.67 (inactive),0.649 (inactive),-1.13 (inactive),-0.555,-0.157,-0.0027,0.19,1,1.63 (inactive),0.233,3.17 (inactive),1.07 (inactive),-0.631 (inactive),0.77 (inactive),0.488,0.602 (inactive),-0.772 (inactive),0.69,1.16
C[C@@H](OCc1ccccc1)C1NC(=O)[C@@]23C(=O)N[C@@H](Cc4ccccc4)C2[C@H](C)[C@@]2(C)O[C@H]2C3/C=C/C/C=C\CNC(=O)[C@@H]2CCCN2C1=O (stereo not given in full),-0.13,-0.866 (inactive),2.13 (inactive),-1.55 (inactive),-0.9,-0.192,-0.0343,1.12,0.558,2.21 (inactive),-0.239,1.49 (inactive),0.0899 (inactive),0.933 (inactive),0.231 (inactive),0.663,-0.0597 (inactive),0.397 (inactive),-0.915,0.791
C=CCC1(CC=C)C[C@H]2CO[C@H](c3ccc(OC)cc3)N2C1=O,-0.125,-0.15 (inactive),1.73 (inactive),-0.473 (inactive),-0.147,-0.105,0.483,0.862,0.707,2.03 (inactive),-0.0654,-0.214 (inactive),0.573 (inactive),-0.123 (inactive),0.503 (inactive),0.0446,0.992 (inactive),0.181 (inactive),-0.0682,1.12
CCCNC(=O)[C@@]1(Sc2ccc(C)cc2)CC(=O)N(Cc2cc(C(F)(F)F)cc(C(F)(F)F)c2)[C@@H]1c1ccc(CO)cc1I,0.0758,-3.48 (inactive),0.0279 (inactive),-1.35 (inactive),-0.179,0.172,-0.365,0.0283,0.158,3.98 (inactive),0.114,2.98 (inactive),0.438 (inactive),-0.436 (inactive),-0.191 (inactive),4.1,1.32 (inactive),-1.29 (inactive),1.37,2.5
C#CCOc1ccc(C[C@H]2C(=O)O[C@H](Cc3ccccc3)[C@H](/C=C/C3CC3)N2CC#C)cc1,-0.245,-2.48 (inactive),-0.414 (inactive),0.741 (inactive),-0.0298,-0.183,0.498,0.212,0.145,2.04 (inactive),-0.279,0.57 (inactive),-0.251 (inactive),-0.372 (inactive),-0.383 (inactive),0.242,-0.21 (inactive),0.764 (inactive),-1.52,-0.743
C#CCN1C(C(=O)OCC)OC[C@H]1c1ccccc1 (stereo not given in full),0.0718,-2.25 (inactive),1.12 (inactive),-0.678 (inactive),-0.0517,0.195,3.34,3.27,0.789,2.39 (inactive),-0.0061,0.0429 (inactive),-1.18 (inactive),0.696 (inactive),-2.37 (inactive),1.01,0.413 (inactive),0.918 (inactive),-0.727,0.208
COc1ccc(C(=O)Nc2cccc(CN3C(=O)[C@@]4(O[C@@H](CCO)[C@H]([Si](C)(C)c5ccc(OC)cc5)[C@H]4C)c4ccccc43)c2)cc1,0.143,-8.03 (active),4.03 (inactive),-2.29 (inactive),0.182,-0.0523,0.317,0.478,0.626,0.677 (inactive),-0.0082,9.1 (active),1.27 (inactive),-0.984 (inactive),-0.11 (inactive),0.487,-6.67 (inactive),-2.83 (inactive),-2.96,-3.95
